# Screening data as filed in PubChem BioAssay.
# FBW7 activator: human FBW7 E3 ligase activation, primary screen; Q969H0; AlphaScreen FBW7–phospho-cyclin E peptide binding, activator screen; normalized activity (activation), % at 26.1 µM; hit rate 0.13% among 650,000; AID 1259310; in the data active = normalized activity above about 1.9%;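 also: purified mutant Fbw7 with reduced substrate affinity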
# MITF inh: human MITF inhibition, primary screen; O75030; AlphaScreen MITF homodimerization, bead proximity signal; inhibition, % at 2.6 µM; hit rate 0.91% among 650,000; in the data active = inhibition above about 50%;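 also: 0% = vehicle wells with protein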
# Target sequence (O75030 whole entry, looked up): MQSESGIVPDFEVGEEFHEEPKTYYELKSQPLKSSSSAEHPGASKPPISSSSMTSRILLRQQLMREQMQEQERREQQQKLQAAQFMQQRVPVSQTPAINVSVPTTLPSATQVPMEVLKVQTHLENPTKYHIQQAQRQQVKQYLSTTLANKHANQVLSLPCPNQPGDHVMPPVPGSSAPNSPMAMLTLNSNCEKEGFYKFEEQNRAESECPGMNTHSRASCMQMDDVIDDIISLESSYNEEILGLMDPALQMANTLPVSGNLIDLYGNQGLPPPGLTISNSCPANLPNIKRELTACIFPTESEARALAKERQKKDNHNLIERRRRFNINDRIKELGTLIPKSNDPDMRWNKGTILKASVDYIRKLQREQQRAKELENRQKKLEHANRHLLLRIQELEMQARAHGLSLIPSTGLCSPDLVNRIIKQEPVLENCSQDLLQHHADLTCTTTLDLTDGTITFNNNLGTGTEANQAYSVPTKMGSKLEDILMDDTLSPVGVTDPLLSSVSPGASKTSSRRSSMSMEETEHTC
# TEAD-YAP block: TEAD-YAP interaction inhibition; AID 1259422; inhibition, % at 9.12 µM; hit rate 1.4% among 640,000; HEK-TIYL cells, TEAD-Gal4/YAP UAS-luciferase luminescence; in the data active = inhibition above about 32%;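 also: 0% = median of test compound wells and 100% = reference inhibitor wells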
# GPR151 activ: activates the human receptor GPR151 | activation, % at 11.2 µM | Q8TDV0 | AID 1508602 | PathHunter beta-arrestin GPR151 cells, luminescence | hit rate 1% among 650,000; in the data active = activation above about 4.9%;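 also: 0% = median of compound wells and 100% = cells with positive control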
# MITF inh conf: confirmation of human MITF inhibitors | shares compounds with MITF inh | AlphaScreen MITF homodimerization, biotin/His-MITF beads | inhibition, % at 2.6 µM | hit rate 16% among 4,700 | AID 1259372;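 active = inhibition above a cutoff derived from the DMSO control wells, cut at about 28% in these data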;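 also: 0% = MITF dimer wells with DMSO only; inhibitors lower the bead chemiluminescence by keeping MITF from dimerizing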
# AS interf DR: counter-screen: compounds optically interfering with AlphaScreen; shares compounds with MITF inh; AlphaScreen optical interference counterscreen, cell-free; IC50, µM; hit rate 6% among 480; AID 1259373; call rule not given here
# AlphaScreen intf2: AlphaScreen optical interference, counter-screen | shares compounds with MITF inh | LysRS AlphaScreen counterscreen, signal interference, triplicate | inhibition, % at 2.6 µM | hit rate 7.6% among 4,700;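 active = inhibition above a cutoff derived from the DMSO control wells, cut at about 30% in these data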
# Active calls of the source: *; nt = no result given. This is a sample that favours compounds with a hit; in the whole collection about 3.5% have one here.
SMILES,FBW7 activator,MITF inh,TEAD-YAP block,GPR151 activ,MITF inh conf,AlphaScreen intf2,others
COc1cccc(NC(=O)CN(C)CC(=O)Nc2ccc(C)c(F)c2)c1,0,91*,3,1,10,20,
O=C(Nc1nc2ccc(Cl)cc2s1)c1cccc(Oc2ccccc2)c1,0,74*,-1,1,1,7,
Cc1ccccc1C(=O)NNC(=O)c1cc(Cl)ccc1O,0,-8,-1,0,nt,nt,
CCCCOc1cccc(C(=O)NC(=S)Nc2ccc(N3CCCCC3)cc2)c1,0,9,-11,0,nt,nt,
O=C(NCCn1ccc2ccccc21)c1ccc(-n2cc(NC(=O)c3ccoc3)cn2)cc1,0,8,-8,0,nt,nt,
CCOc1ccc2nc(NCCCO)[nH]c2c1,0,0,-9,0,nt,nt,
Cc1ccc(CCC(=O)Nc2ccc(-c3cn4c5c(nnc4n3)CCCC5)cc2)o1,0,56*,-12,1,66*,-2,AS interf DR=>6.5
CCc1c(C)nc2cc(-c3cc(OC)cc(OC)c3)nn2c1NCCO,0,-2,-18,4,nt,nt,
COc1cccc(CN2CCN(C(=O)Nc3cccc(Cl)c3)CC2)c1,0,51*,-6,-1,3,10,
COc1ccc(-c2nc(NCCOc3ccccc3)c3ncn(-c4ccsc4)c3n2)cc1,0,10,13,-1,nt,nt,
Cc1ccc2nc(-c3ccc(NC(=O)CNCC(C)(C)CN(C)C)cc3)sc2c1,0,52*,2,-1,-2,8,
COc1ccc(CN2CCN(C3CCCC(C)C3)CC2)c(OC)c1 (centres undefined),0,33,6,0,nt,nt,
COc1ccc(C2Oc3ccccc3C3=C2C(c2ccccc2C)n2ncnc2N3)cc1OC (centres undefined),0,2,1,-1,nt,nt,
COc1ccc(CN2CCN(Cc3ccccc3C)CC2)cc1OC,0,62*,10,-1,5,14,
O=S(=O)(O)c1ccc(N/N=C2\CCc3ccccc32)cc1,0,67*,16,-1,46*,-2,AS interf DR=>6.5
Cc1ccc(NC(=O)C2(N(Cc3ccccc3)C(=O)Cc3nc(N)n[nH]3)CCCCC2)cc1,0,58*,9,1,100*,100*,
COc1ccc(C2Nc3ccccc3C(=O)N2c2ccc(C)cc2)cc1 (centres undefined),0,10,-66,-1,nt,nt,
COc1ccc(CCNS(=O)(=O)c2ccc(Cl)cc2)cc1,1,5,2,0,nt,nt,
O=C(/C=C/c1ccco1)NCC(=O)N/N=C/c1ccc(C(=O)O)cc1,0,51*,5,1,45*,-5,AS interf DR=>6.5
COc1ccc(CN2CCN(C3CCC(c4ccccc4)CC3)CC2)c(OC)c1OC (centres undefined),0,53*,8,2,12,22,
COc1ccc(OC)c(S(=O)(=O)N(C)CC(=O)Nc2ccccc2F)c1,0,51*,-1,-1,20,8,
O=C(O)C1CCN(c2ncc(-c3ccc(Cl)cc3)cn2)CC1,0,61*,-17,1,10,9,
COc1cc(OC)cc(C(=O)N2CCN(C3CCCCCC3)CC2)c1,0,59*,0,2,0,12,
CCc1ccc(CN2CCc3nnc(CCNC(=O)c4ccoc4)n3CC2)cc1,0,-7,3,1,nt,nt,
C[C@H]1NC(=O)[C@H]2CN(C(=O)NCc3ccccc3)CCN2C1=O,1,81*,16,5,65*,-5,AS interf DR=>6.5
SMILES,FBW7 activator,MITF inh,TEAD-YAP block,GPR151 activ,MITF inh conf,AlphaScreen intf2,others
O=C(CCc1ccccc1)Nc1ccc(Cl)cc1C(=O)O,1,15,-15,-3,nt,nt,
COc1c([N+](=O)[O-])c(=O)oc2ccc([N+](=O)[O-])cc12,0,7,-2,-2,nt,nt,
CCN(CC)c1ccc(/C=N/NC(=O)c2nonc2N)c(OCc2ccc(Cl)cc2)c1,0,-5,-16,-2,nt,nt,
CN(CC(=O)Nc1cccc(F)c1)CC(=O)Nc1ccccc1Oc1ccccc1,0,70*,-4,4,-10,9,
CCN1CCN(C2CCN(Cc3ccc(OC)c(OC)c3OC)CC2)CC1,0,61*,3,-1,-13,-7,
c1cncc(CN2CCN(Cc3ccco3)CC2)c1,0,75*,2,1,9,-1,
Cc1cc(NCCO)nc(Nc2ccc(-n3ccnc3)cc2)n1,0,16,28,0,nt,nt,
O=C(CNC1CCCCCC1)Nc1ccccc1N1CCCCC1,0,41,-5,3,nt,nt,
O=C(c1cccc(Cl)c1)N1CCN(C2CCC(c3ccccc3)CC2)CC1 (centres undefined),0,39,4,0,nt,nt,
COc1ccc(/C=C2\N=C(C3CCCCC3)OC2=O)c(OC)c1,0,-2,-15,0,nt,nt,
COc1ccc(S(=O)(=O)Nc2ccc(C)c(C)c2)cc1[N+](=O)[O-],0,10,1,4,nt,nt,
CCn1c(SCC(=O)Nc2ccccc2)nnc1-c1ccc(N)cc1,0,2,2,1,nt,nt,
CCN1CCN(Cc2cccc(Oc3ccccc3)c2)CC1,0,66*,3,-1,4,-3,
Cc1cc(Cl)cc(Cl)c1OCCOCCNCCN,0,65*,13,0,-1,9,
Cc1ccc(OCC(=O)N2CCN(C(=O)COc3ccc4ccccc4c3)CC2)cc1,0,-2,-4,-1,nt,nt,
Clc1ccc(CN2CCN(Cc3c[nH]c4ccccc34)CC2)cc1,0,75*,-9,-1,84*,9,AS interf DR=>5.9
COc1cccc(CN2CCN(C3CC4CCC3C4)CC2)c1OC (centres undefined),0,71*,-4,-1,-1,16,
O=C(/C=C/c1ccc(F)cc1)Nc1ccc([N+](=O)[O-])cc1Br,0,-8,-4,1,nt,nt,
c1ccc2c(OCCOCCNCCN3CCOCC3)cccc2c1,0,52*,6,1,7,21,
COc1ccnc(N2CCC(NCCc3ccccn3)CC2)n1,0,2,0,1,nt,nt,
CN1CCN(CCS(=O)(=O)OCC(F)(F)C(F)F)CC1,0,77*,0,2,11,-3,
c1ccc2c(c1)OCC(c1nc3c(-c4ccncc4)cncc3[nH]1)O2 (centres undefined),0,61*,-4,0,39*,10,AS interf DR=>6.5
Cc1ccc(C)c(Nc2cc(C)nc3nc(C)nn23)c1,0,-3,6,1,nt,nt,
CC1NC(=O)NC1CCCCCC(=O)OCN1C(=O)c2ccccc2C1=O (centres undefined),0,119*,-4,0,117*,99*,
COc1cc(OC)c(OC)cc1CN1CCN(Cc2ccccn2)CC1,0,71*,-8,-2,9,16,
